How the values were obtained:
Details in all cases: Compound Concentration (nM):1000
KIT-autoinhibited = test system: KIT-autoinhibited
KIT = test system: KIT
LATS1 = test system: LATS1
LATS2 = test system: LATS2
LCK = test system: LCK
LIMK1 = test system: LIMK1
LIMK2 = test system: LIMK2
LKB1 = test system: T1, LKB1
T1 construct: gene STK11

LOK = test system: T2, LOK
T2 construct: gene STK10

LRRK2(G2019S) = test system: LRRK2(G2019S)
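Note: KINOMEscan scanMAX binding as percent activity remaining versus control; lower means stronger binding.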

Row | SMILES | Percent Control (KIT-autoinhibited) [%] | Percent Control (KIT) [%] | Percent Control (LATS1) [%] | Percent Control (LATS2) [%] | Percent Control (LCK) [%] | Percent Control (LIMK1) [%] | Percent Control (LIMK2) [%] | Percent Control (LKB1) [%] | Percent Control (LOK) [%] | Percent Control (LRRK2(G2019S)) [%]
1 | CCc1ccc(Oc2nccc(-c3c(-c4ccc(F)cc4)ncn3C3CCNCC3)n2)cc1 [SB-242719] | 100 | 83 | 100 | 70 | 74 | 75 | 100 | 84 | 97 | 83
2 | CCS(=O)(=O)c1ccc(OC)c(Nc2ncc(-c3cccc(F)c3)o2)c1 [GW621970X] | 14 | 13 | 94 | 100 | 25 | 100 | 100 | 100 | 100 | 100
3 | COc1cc2ncnc(Nc3ccc4c(cnn4Cc4ccccc4)c3)c2cc1OC.Cl [GW282449A] | 100 | 100 | 100 | 100 | 23 | 95 | 100 | 100 | 13 | 100
4 | CC(C)COC(=O)c1ccc2c(c1)/C(=C/Nc1ccc(S(N)(=O)=O)cc1)C(=O)N2 [GW416981X] | 85 | 100 | 100 | 91 | 100 | 100 | 100 | 100 | 100 | 36
5 | COc1cc(C)c(N(C)C(=O)CN(C)C)cc1Nc1nc(Nc2cccc(F)c2C(N)=O)c2cc[nH]c2n1 [GSK2219385] | 100 | 100 | 100 | 80 | 100 | 100 | 96 | 83 | 100 | 8.8
6 | NS(=O)(=O)c1ccc(N/N=C2\C(=O)Nc3ccc(C(=O)NCc4ccncc4)cc32)cc1 [GW300657X] | 99 | 87 | 100 | 67 | 100 | 100 | 90 | 100 | 100 | 89
7 | CCn1c(-c2nonc2N)nc2c(C#CC(C)(C)O)nc(OCCNC)cc21.Cl [GSK949675] | 100 | 100 | 65 | 11 | 100 | 100 | 100 | 70 | 100 | 100
8 | CN1CCN(C(=O)c2ccc(NC(=O)Nc3ccc(N(C)c4ccnc(Nc5ccc(CS(C)(=O)=O)cc5)n4)cc3)cc2)CC1.Cl [GW830263A] | 35 | 0 | 68 | 59 | 85 | 61 | 43 | 76 | 0.4 | 71
9 | COc1cccc(-n2ncc3c(N/N=C/c4ccncc4)ncnc32)c1 [GW784752X] | 100 | 91 | 100 | 100 | 35 | 99 | 100 | 100 | 100 | 96
10 | COc1ccc2[nH]c3c4[nH]c5ccc(OC)cc5c4c4c(c3c2c1)C(=O)NC4=O [GW296115X] | 72 | 24 | 100 | 43 | 85 | 91 | 81 | 99 | 88 | 2.6
11 | NS(=O)(=O)c1ccc(N/N=C2\C(=O)Nc3ccc(Cl)cc32)cc1 [GW280670X] | 42 | 90 | 100 | 98 | 96 | 100 | 100 | 100 | 100 | 70
12 | Cl.O=C(Nc1ccc(Oc2ccc3[nH]c(NC(=O)c4ccccc4)nc3c2)cc1)Nc1cc(C(F)(F)F)ccc1F [GW709042A] | 86 | 1.4 | 98 | 85 | 50 | 95 | 93 | 100 | 1 | 68
13 | COc1ccc2cc(-c3c(-c4ccncc4)nc(-c4ccc(S(C)(=O)=O)cc4C)n3C)ccc2c1 [SB-633825] | 91 | 74 | 67 | 70 | 54 | 74 | 29 | 100 | 1.3 | 90
14 | O=C1Nc2ccc(C(=O)c3ccco3)cc2C1=Cc1cc(Cl)c(O)c(Cl)c1 [GW406108X] | 82 | 62 | 100 | 92 | 89 | 100 | 100 | 100 | 94 | 6.9
15 | COc1cc2ncn(-c3cc(O[C@H](C)c4ccccc4Cl)c(C(N)=O)s3)c2cc1OC [GSK237701A] | 100 | 49 | 99 | 86 | 52 | 100 | 54 | 75 | 0.3 | 69
16 | COc1cc(N2CCN(C(C)C)CC2)ccc1Nc1nc(Nc2ccc(F)cc2C(=O)NC[C@@H](O)CO)c2cc[nH]c2n1 [GSK1392956A] | 100 | 100 | 100 | 95 | 100 | 92 | 75 | 81 | 100 | 5.4
17 | CN(C)c1cc2c(Nc3ccc4c(cnn4Cc4ccccc4)c3)ncnc2cn1 [GW282974X] | 100 | 100 | 100 | 65 | 77 | 100 |  | 100 | 20 | 93
18 | Cc1cc(O)cc(C)c1/C=C/c1cncc(C(N)=O)c1 [GW435821X] | 77 | 2.1 | 100 | 96 | 25 | 100 | 100 | 100 | 100 | 74
19 | COC(=O)Nc1nc2ccc(Oc3ccc(NC(=O)Nc4cc(C(F)(F)F)ccc4F)cc3)cc2s1.Cl [GW693917A] | 87 | 0.5 | 100 | 80 | 2.2 | 43 | 62 | 100 | 0.6 | 74
20 | CC1=C(C(=O)Nc2ccc3[nH]ncc3c2)C(c2ccc(Cl)c(Cl)c2)CC(=O)N1 (stereo not drawn) [GSK299115A] | 100 | 100 | 60 | 1.5 | 80 | 94 | 63 | 100 | 71 | 100

Row | SMILES | Percent Control (KIT-autoinhibited) [%] | Percent Control (KIT) [%] | Percent Control (LATS1) [%] | Percent Control (LATS2) [%] | Percent Control (LCK) [%] | Percent Control (LIMK1) [%] | Percent Control (LIMK2) [%] | Percent Control (LKB1) [%] | Percent Control (LOK) [%] | Percent Control (LRRK2(G2019S)) [%]
21 | Cl.O=C(Nc1ccc(Oc2ccc3[nH]c(NC(=O)c4ccco4)nc3c2)cc1)Nc1cc(C(F)(F)F)ccc1F [GW683134A] | 83 | 0.4 | 100 | 97 | 6.3 | 76 | 84 | 87 | 0.1 | 66
22 | C/C(Nc1ccc(S(N)(=O)=O)cc1)=C1/C(=O)Nc2ccccc21 [GW335962X] | 28 | 99 | 100 | 83 | 91 | 100 | 94 | 86 | 79 | 47
23 | NS(=O)(=O)c1ccc(N/N=C2\C(=O)Nc3ccc(-c4cnco4)cc32)cc1 [GW276655] | 81 | 58 | 56 | 65 | 89 | 60 | 67 | 100 | 92 | 17
24 | NS(=O)(=O)c1ccc(N/N=C2\C(=O)Nc3ccc(C(=O)NCCc4c[nH]cn4)cc32)cc1 [GW300660X] | 93 | 100 | 100 | 100 | 100 | 100 | 100 | 100 | 100 | 71
25 | CCS(=O)(=O)c1ccc(OC)c(Nc2ncc(-c3cccc(OC)c3)o2)c1 [GW580509X] | 20 | 9.1 | 100 | 100 | 46 | 100 | 100 | 100 | 100 | 100
26 | Cl.c1ccc(Cc2nc3ccc(Nc4ncnc5ccccc45)cc3[nH]2)cc1 [GR269666A] | 100 | 94 | 100 | 100 | 88 | 100 | 100 | 100 | 100 | 100
27 | COc1cccc(-c2c[nH]c3c(N/N=C/c4ccncc4)ncnc23)c1 [GW814408X] | 38 | 5 | 100 | 89 | 7.5 | 100 | 84 | 88 | 100 | 89
28 | NS(=O)(=O)c1ccc(Nc2ncc(-c3ccccc3)o2)cc1 [GW572399X] | 31 | 30 | 100 | 100 | 100 | 100 | 100 | 87 | 100 | 78
29 | COc1ccc(COc2ccc(Cc3cnc(N)nc3N)cc2OC)cc1 [GW632580X] | 91 | 95 | 100 | 100 | 87 | 79 | 91 | 100 | 88 | 95
30 | CN(C)CCNC(=O)Nc1ccc(N(C)c2ccnc(Nc3ccc(CS(C)(=O)=O)cc3)n2)cc1.Cl [GW830900A] | 59 | 0.1 | 92 | 88 | 93 | 85 | 100 | 83 | 14 | 76
31 | COc1cc(/C=N/Nc2ncnc3[nH]ncc23)ccc1O [GW578748X] | 57 | 56 | 100 | 52 | 42 | 100 | 100 | 100 | 100 | 49
32 | COc1ccccc1-c1cc(/C=C2\C(=O)Nc3ncc(Br)cc32)cc(Br)c1O [GW442130X] | 100 | 70 | 100 | 100 | 100 | 100 | 100 | 73 | 100 | 93
33 | CC1=C(C(=O)Nc2ccc3[nH]ncc3c2)C(c2ccc3ccccc3c2)CC(=O)N1 (stereo not drawn) [GSK270822A] | 100 | 80 | 66 | 7 | 33 | 100 | 88 | 100 | 100 | 77
34 | C[C@@H](Oc1cc(-n2cnc3ccc(OC4CCN(C)CC4)cc32)sc1C(N)=O)c1ccccc1Cl [GSK579289A] | 81 | 32 | 100 | 65 | 82 | 100 | 100 | 100 | 3.3 | 75
35 | COc1cc(C=NNc2ncnc3c2cnn3-c2ccccc2)ccc1O [GW513184X] | 100 | 42 | 90 | 100 | 34 | 100 | 100 | 69 | 100 | 100
36 | COc1ccc2c(-c3ccnc(Nc4cccc(OC(F)(F)F)c4)n3)cnn2n1 [GW810372X] | 81 | 86 | 100 | 91 | 100 | 94 | 100 | 100 | 100 | 86
37 | O=C(Nc1n[nH]c2nc(-c3ccc(O)cc3)c(Br)cc12)C1CC1 [SB-725317] | 86 | 84 | 100 | 94 | 83 | 100 | 100 | 100 | 95 | 96
38 | Cl.O=C(O[C@H]1CN[C@H](C#Cc2cc3ncnc(Nc4ccc5c(cnn5Cc5ccccc5)c4)c3s2)C1)N1CCOCC1 [GSK200398A] | 96 | 100 | 100 | 100 | 81 | 100 | 100 | 100 | 63 | 84
39 | Cl.O=S1CCN(Cc2ccc(-c3ccc4ncnc(Nc5ccc(OCc6ccccc6)c(F)c5)c4c3)o2)CC1 [GW576924A] | 100 | 100 | 100 | 100 | 100 | 100 | 100 | 100 | 100 | 100
40 | Nc1ncnc2occ(-c3ccc(NC(=O)Nc4cc(C(F)(F)F)ccc4F)cc3)c12 [GW770249X] | 31 | 0 | 100 | 91 | 25 | 100 | 94 | 83 | 0.4 | 81

Reference: PMC7826789 (International Journal of Molecular Sciences, 2021)
